Assays:
Experiment in all cases: log2 ratio of Biotin-Ahx-Ub-VS probe labelling (fragment/DMSO); higher = less target engagement (more negative = stronger competition), active = hit call of the paper (q ≤ 0.05, log2 ratio ≤ -1)
Conditions in all cases: compound concentration: 200 uM; treatment time: 3 h
USP19 = biological target: T1, USP19 (UniProt O94966)
T1 sequence (whole entry): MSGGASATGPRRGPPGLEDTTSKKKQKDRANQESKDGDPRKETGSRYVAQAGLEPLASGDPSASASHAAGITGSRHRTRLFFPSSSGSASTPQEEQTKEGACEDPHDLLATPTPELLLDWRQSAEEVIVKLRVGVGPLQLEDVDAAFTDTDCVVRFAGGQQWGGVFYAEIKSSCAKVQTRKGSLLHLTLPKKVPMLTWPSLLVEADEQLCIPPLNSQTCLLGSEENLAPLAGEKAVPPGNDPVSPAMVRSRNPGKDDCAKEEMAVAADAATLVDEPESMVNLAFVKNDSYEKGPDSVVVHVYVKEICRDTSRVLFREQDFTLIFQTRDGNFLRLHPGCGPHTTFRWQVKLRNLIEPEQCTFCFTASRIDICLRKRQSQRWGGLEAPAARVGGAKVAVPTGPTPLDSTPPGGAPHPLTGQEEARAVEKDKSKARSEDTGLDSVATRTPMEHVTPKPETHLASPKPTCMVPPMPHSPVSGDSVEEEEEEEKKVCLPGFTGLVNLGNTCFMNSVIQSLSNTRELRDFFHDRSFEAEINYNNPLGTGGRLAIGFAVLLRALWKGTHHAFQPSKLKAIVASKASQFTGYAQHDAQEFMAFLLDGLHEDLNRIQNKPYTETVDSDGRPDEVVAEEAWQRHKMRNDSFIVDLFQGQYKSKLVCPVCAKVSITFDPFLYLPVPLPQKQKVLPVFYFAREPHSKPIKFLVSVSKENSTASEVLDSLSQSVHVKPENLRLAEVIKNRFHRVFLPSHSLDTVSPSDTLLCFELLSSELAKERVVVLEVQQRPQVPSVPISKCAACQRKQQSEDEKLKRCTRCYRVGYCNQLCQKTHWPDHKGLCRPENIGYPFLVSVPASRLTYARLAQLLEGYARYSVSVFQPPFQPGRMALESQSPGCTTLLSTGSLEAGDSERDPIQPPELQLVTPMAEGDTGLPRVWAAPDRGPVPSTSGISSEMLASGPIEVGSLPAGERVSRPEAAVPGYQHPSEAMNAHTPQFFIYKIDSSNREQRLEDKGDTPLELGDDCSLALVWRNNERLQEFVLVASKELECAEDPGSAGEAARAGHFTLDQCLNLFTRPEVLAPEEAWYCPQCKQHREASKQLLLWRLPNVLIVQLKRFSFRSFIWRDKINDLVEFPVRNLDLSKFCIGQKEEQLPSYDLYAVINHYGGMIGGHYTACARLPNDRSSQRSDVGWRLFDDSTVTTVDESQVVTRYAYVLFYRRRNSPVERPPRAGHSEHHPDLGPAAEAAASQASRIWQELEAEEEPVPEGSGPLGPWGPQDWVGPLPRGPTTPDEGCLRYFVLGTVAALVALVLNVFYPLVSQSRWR
Outline: (§1)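 Triplicate samples of HEK293T lysate, 495 µg each, received fragment at 200 µM or vehicle for 3 h, followed by Biotin-Ahx-Ub-VS (0.5 µM final) for 1 h. After NeutrAvidin enrichment of labelled DUBs and LysC/trypsin digestion, peptides were run by diaPASEF LC-MS/MS. The values are average log2 fragment/vehicle ratios from global-median-normalised Spectronaut label-free quantities, tested by unpaired t-test on proteins having ≥2 unique peptides.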

USP22 = biological target: T2, USP22 (UniProt Q9UPT9)
T2 sequence (whole entry): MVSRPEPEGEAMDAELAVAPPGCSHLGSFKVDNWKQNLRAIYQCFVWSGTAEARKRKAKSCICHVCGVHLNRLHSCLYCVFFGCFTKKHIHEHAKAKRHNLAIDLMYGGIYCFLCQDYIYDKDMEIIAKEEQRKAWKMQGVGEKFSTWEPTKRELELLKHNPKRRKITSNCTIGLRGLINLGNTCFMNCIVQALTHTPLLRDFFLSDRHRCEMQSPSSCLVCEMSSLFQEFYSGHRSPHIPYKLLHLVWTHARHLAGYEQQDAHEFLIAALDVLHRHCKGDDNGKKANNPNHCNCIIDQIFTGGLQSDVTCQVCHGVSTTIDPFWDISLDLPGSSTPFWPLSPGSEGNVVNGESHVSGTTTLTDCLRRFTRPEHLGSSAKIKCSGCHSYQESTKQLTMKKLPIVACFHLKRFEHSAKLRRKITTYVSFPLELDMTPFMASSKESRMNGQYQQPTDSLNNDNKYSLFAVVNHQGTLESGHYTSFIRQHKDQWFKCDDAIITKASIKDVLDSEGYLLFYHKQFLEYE
Outline: as §1

USP24 = USP24 (UniProt Q9UPU5)
Chain of USP24 (Q9UPU5 whole entry): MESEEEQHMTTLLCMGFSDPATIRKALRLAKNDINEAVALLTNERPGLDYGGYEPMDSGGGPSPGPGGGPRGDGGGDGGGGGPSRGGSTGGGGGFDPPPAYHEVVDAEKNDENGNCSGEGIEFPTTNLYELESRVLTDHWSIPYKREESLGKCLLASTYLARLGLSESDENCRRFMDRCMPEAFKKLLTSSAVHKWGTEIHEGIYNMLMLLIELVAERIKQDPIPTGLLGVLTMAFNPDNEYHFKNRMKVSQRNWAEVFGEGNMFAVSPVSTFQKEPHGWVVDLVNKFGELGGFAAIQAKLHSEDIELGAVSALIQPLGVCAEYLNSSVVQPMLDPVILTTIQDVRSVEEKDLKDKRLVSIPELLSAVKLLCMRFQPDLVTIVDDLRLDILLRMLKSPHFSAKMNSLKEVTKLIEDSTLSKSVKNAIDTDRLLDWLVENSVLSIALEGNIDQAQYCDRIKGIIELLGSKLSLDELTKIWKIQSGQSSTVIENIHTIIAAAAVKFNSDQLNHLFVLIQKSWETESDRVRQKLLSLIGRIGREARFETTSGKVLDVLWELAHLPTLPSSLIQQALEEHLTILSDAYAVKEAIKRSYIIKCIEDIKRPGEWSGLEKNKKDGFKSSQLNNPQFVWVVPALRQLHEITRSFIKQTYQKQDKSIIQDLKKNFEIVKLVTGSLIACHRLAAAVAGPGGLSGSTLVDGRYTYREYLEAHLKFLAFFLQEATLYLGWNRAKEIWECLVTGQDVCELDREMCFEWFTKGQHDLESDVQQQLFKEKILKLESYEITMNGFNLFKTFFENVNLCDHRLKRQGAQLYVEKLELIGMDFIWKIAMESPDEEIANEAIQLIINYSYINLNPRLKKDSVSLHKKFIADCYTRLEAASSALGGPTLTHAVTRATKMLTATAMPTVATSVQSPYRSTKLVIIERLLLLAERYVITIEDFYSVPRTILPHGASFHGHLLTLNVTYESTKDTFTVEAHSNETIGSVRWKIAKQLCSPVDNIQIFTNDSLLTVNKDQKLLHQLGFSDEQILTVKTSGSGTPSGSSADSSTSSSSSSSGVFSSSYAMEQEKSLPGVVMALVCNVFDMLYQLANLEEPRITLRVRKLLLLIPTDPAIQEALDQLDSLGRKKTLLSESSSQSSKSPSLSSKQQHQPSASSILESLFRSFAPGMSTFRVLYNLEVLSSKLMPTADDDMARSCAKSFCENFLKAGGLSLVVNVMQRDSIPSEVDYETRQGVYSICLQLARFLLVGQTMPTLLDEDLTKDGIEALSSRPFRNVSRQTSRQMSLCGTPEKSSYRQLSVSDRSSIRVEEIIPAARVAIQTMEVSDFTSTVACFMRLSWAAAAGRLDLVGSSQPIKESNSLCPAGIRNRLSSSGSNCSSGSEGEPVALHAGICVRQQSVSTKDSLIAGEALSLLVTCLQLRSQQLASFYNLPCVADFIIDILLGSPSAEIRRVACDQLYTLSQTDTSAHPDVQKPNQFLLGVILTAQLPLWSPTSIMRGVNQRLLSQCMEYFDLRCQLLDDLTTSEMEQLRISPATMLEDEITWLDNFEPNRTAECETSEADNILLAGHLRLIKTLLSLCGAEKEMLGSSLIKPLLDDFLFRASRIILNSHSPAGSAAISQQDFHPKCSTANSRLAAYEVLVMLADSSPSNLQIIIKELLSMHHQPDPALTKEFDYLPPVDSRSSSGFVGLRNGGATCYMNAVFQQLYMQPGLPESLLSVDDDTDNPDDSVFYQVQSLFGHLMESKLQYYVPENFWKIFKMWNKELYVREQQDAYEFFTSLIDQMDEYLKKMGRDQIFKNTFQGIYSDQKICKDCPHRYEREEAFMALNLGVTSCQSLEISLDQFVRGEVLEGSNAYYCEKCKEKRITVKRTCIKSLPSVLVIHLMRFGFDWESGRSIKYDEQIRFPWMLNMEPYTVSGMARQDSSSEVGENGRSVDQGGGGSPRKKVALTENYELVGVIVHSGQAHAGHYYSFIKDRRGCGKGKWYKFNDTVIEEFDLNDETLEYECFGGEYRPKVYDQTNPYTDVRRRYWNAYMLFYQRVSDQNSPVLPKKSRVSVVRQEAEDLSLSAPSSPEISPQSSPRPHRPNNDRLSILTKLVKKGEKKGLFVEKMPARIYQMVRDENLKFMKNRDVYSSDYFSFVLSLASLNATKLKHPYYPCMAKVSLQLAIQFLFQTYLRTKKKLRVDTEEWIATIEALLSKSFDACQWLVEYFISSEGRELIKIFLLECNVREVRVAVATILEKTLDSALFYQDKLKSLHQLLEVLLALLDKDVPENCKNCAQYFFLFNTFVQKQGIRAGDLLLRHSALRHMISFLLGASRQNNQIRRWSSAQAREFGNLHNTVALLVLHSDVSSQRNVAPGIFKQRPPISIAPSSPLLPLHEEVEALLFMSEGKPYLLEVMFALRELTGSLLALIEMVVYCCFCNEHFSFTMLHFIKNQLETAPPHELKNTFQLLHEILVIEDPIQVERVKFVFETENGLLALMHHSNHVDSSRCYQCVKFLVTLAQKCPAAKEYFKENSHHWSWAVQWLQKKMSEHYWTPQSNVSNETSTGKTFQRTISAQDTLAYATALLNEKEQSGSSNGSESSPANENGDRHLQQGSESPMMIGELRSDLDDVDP
Outline: as §1

USP25 = biological target: T3, USP25 (UniProt Q9UHP3)
T3 sequence (whole entry): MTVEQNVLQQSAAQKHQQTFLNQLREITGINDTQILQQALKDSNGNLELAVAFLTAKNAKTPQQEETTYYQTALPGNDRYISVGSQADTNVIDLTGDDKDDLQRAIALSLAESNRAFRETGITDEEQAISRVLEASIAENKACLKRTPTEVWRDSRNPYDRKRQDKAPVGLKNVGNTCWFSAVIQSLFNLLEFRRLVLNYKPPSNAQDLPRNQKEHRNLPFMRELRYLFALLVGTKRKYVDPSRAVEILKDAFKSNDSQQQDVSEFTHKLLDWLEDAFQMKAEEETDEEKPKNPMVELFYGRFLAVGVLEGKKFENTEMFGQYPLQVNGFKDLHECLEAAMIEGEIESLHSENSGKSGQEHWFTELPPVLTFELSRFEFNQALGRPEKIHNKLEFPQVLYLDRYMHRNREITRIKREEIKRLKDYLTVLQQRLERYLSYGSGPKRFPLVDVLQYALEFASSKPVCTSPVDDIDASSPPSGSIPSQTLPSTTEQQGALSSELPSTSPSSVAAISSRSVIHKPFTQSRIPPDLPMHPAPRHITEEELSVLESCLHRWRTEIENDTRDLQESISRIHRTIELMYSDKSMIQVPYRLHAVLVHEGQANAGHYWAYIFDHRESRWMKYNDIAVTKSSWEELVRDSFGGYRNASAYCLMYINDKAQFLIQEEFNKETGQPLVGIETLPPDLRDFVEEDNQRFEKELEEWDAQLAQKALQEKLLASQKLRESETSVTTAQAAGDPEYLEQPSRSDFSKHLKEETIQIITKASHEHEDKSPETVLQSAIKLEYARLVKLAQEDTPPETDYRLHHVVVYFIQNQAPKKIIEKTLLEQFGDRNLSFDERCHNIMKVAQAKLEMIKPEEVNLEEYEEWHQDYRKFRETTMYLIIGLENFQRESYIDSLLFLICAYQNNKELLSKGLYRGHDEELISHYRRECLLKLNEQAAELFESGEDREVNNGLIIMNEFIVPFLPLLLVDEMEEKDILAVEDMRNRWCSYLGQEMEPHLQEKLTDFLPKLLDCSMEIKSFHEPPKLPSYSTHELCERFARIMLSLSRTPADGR
Outline: as §1

USP28 = biological target: T4, USP28 (UniProt Q96RU2)
T4 sequence (whole entry): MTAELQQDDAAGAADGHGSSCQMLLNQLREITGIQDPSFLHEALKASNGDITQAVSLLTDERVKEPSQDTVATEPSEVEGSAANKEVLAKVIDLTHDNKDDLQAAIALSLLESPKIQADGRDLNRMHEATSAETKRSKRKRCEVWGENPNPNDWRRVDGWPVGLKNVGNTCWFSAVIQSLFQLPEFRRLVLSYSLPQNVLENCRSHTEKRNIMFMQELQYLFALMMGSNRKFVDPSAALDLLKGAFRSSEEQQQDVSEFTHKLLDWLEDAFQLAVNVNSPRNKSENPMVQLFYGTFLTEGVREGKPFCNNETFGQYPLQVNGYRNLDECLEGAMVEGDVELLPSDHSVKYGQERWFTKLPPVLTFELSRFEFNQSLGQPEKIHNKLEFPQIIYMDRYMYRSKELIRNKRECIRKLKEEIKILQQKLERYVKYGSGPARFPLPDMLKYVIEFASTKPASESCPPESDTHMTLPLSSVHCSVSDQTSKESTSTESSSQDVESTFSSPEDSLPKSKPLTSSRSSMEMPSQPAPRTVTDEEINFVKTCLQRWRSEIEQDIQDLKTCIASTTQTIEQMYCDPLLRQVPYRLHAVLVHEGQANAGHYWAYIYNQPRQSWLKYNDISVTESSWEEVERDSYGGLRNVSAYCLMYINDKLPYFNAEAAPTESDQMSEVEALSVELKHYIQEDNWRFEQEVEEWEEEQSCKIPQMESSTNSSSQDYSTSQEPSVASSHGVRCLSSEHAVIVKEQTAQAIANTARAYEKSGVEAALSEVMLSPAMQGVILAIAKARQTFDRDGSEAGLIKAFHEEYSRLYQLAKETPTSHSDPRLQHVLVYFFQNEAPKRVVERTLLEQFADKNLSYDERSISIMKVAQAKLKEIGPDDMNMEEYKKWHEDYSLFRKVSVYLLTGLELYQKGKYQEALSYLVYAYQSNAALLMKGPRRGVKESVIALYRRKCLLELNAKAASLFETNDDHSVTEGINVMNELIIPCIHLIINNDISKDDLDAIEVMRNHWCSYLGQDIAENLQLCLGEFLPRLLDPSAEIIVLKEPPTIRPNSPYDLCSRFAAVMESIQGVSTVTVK
Outline: as §1

Measured: log2 ratio of Biotin-Ahx-Ub-VS probe labelling

O=C(CCl)NCc1ccc(N2CCOCC2)nc1
inactive: USP19 -0.163 | USP22 -0.181 | USP24 -0.312 | USP25 -0.432 | USP28 -0.485
